Source: PubChem BioAssay AID1159580 (chemical genetic matrix, 2015)
The whole screen tested about 5,500 compounds, of which about 2,000 (36%) were called active. Another 18% or so got no clear call; they are omitted. Cut-off read from the data, not from the text of the source: active = normalized growth mostly below about 0.91 (no sharp cut-off); inconclusive = no clear call, values can overlap the other calls; inactive = mostly above about 0.92. This is one part of the list.

Assay: chemical genetic growth profiling, strain panel (AID 1159580);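 note: tested at 20 µM; growth read once vehicle control cultures reached saturation at 30 °C; 1 = growth at the plate median or of vehicle wells; lower values mean less growth of the strain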
Conditions: S. cerevisiae deletion strains, growth OD

Measured: normalized growth

Nc1ccn([C@@H]2O[C@H](CO)[C@@H](O)C2O)c(=O)n1 (some centres not stated)
inactive: locus YAL013W, strain DEP1, hits give low values 0.982 | locus YAL040C, strain CLN3, hits give low values 1.03 | locus YDR363W, strain ESC2, hits give low values 0.981 | locus YER002W, strain NOP16, hits give low values 1 | locus YNL128W, strain TEP1, hits give low values 0.967 | locus YNL175C, strain NOP13, hits give low values 0.987 | locus YNL197C, strain WHI3, hits give low values 0.976 | locus YNL224C, strain SQS1, hits give low values 0.983 | locus YNL322C, strain KRE1, hits give low values 1 | locus YOR083W, strain WHI5 (second series), hits give low values 1.05 | locus YPL055C, strain LGE1, hits give low values 0.99 | locus YPL241C, strain CIN2, hits give low values 0.996
